“And” between values parts separate entries of the source, which are not always exact repeats. Equal values may be shown once. The source made the active and inactive calls.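 Rule for the calls, unless noted: active = inhibition at or above 50% relative to wild type and mutant plate controls; inactive = inhibition below 50%.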

We go through five molecules from PubChem BioAssay.

Assay [1] in a line: inhibitors of TNFa-induced NFkB p65 translocation, primary screen, imaging, HUVEC, MLSMR starter and 10KST1 sets (AID 438;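 active = inhibition above 20% together with a positive visual image hit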;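 note: compound added about 3h40 before a 20 min TNFalpha stimulation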;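 for inhibition: signal is the nuclear over cytoplasmic p65 intensity ratio per well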). Particulars: HUVEC TNFa-induced p65 nuclear translocation; cell count: measured here: nuclei count (cytotoxicity indicator), at 2.08 µM; inhibition: at 2 µM, stronger effect = higher value, 0% TNFa-plus-vehicle, 100% no-TNFa wells.
Assay [2] can be described thus: inhibitors of mutant huntingtin aggregation, primary screen, imaging, exon1htt(103Q)mCFP cells, high-content imaging (AID 483;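 active = visual image review flags a hit and inhibition of aggregation exceeds 20%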;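 note: compound exposure lasted 3 days before fixation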;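 for nuclei count: percent of the per-plate median nuclei count of sample wells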). Particulars: exon1htt(103Q)mCFP cell line, aggregate imaging, at 2 µM; inhibition of aggregation: stronger effect = higher value; nuclei count: measured here: cell count, toxicity.
Assay [3] is described as follows: inhibitors of E-selectin induction by TNFa, primary screen, imaging, HUVEC, immunofluorescence, MLSMR starter and 10KST1 sets (AID 487;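 active = visually confirmed hit in the image check and inhibition above 20%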;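 for inhibition: signal is fraction of cell area covered by stained E-selectin grains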;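 for nuclei count: 100% = median nuclei count of all wells on the same plate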). The following applies: HUVEC TNFalpha-induced E-selectin immunofluorescence imaging, at 2 µM; inhibition: stronger effect = higher value; nuclei count: measured here: cell number, toxicity.
Assay [4] is described as follows: DUSP6 inhibitors restoring Erk phosphorylation by chemical complementation, primary imaging in DUSP6-transfected HeLa (AID 609;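 active = compounds giving at least 50% inhibition in the cell-based MKP-3 phosphatase rescue imaging test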;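 for inhibition: phospho-Erk level distribution per well compared with pooled transfected vehicle control wells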). Particulars: HeLa MKP-3 transfected, phospho-Erk imaging KS statistic, at 10 µM, cells stimulated with TPA for 15 min.
Assay [5] has as its target Dual specificity protein phosphatase 6 (Homo sapiens) (UniProt Q16828). The description is as above. Particulars: HeLa MKP-3 transfected, phospho-Erk imaging KS statistic; at 10 µM; stronger effect = higher value; cells stimulated with TPA for 15 min.
The target of assay [6] is Voltage-gated potassium channel subunit beta-2 (Rattus norvegicus) (UniProt P62483). Put plainly: KvBeta enzyme negative modulators, primary screen, biochemical, NADPH fluorescence (AID 622;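 active = fluorescence slope higher than the sample average by over 3 SD, cut at about -0.22 in these data, passing the limit was not always enough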;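 note: slope of raw intensity against log time taken from 70 to 1610 s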). Particulars: recombinant KvBeta, 4-cyanobenzaldehyde reduction, at 10 µM, stronger effect = higher value.
Assay [7] shares this target. The assay can be described thus: KvBeta positive modulators, primary screen, biochemical, NADPH fluorescence (AID 623;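 active = NADPH fluorescence slope more negative than the mean of all samples by about 3 SD, 99.7% confidence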;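 note: fluorescence intensity change per second fitted from 20 to 320 s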). The following applies: Recombinant KvBeta, NADPH fluorescence decrease slope, 10 min; at 10 µM; stronger effect = lower value.
Assay [8] deals with Alpha-2C adrenergic receptor (Homo sapiens) (UniProt P18825). Put plainly: modulators of alpha2C/GIRK thallium flux, primary screen, cell-based, HEK293 alpha2C/GIRK1/2 (AID 624;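 active = fluorescence slope after compound addition differing from the mean of all screened samples at 99.7% confidence, in either direction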;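 note: slope of fluorescence ratio to pre-addition baseline per second over 15 to 24 s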). Particulars: thallium flux BTC fluorescence, at 10 µM, actives lie on both sides.
Assay [9] in a line: inhibitors of larval lipid processing in zebrafish, primary screen, whole organism, PED6 fluorescence, gall bladder and intestine (AID 686;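 active = a full or partial loss of lipid-probe fluorescence in the fish gall bladder, intestine or both, judged by eye; inactive = no fluorescence loss, or compound toxic to the fish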;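 note: larvae 5 to 7 days old with five fish per well; signal comes from phospholipase A2 cleavage of quenched PED6 carried via bile; overnight exposure to compound and PED6 before scoring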). Particulars: Zebrafish larvae PED6 lipid processing, fluorescence scoring; screened at 20 µM (by protocol).
Assay [10] in a line: inhibitors of Chlamydomonas gravitaxis, primary screen, whole organism, Chlamydomonas reinhardtii, WT vs cilia-less mutant, absorbance, 96-well (AID 463189).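 Note: 0% = wild type cc124 cells in DMSO and 100% = ciliumless bld1 mutant cells.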 The following applies: OD600 absorbance, 2 days, at 10 µM, stronger effect = higher value.
The nature of assay [11]: inhibitors of Sendai virus-induced IRF3 signaling, primary screen, TLR/RLR signaling modifier project, cell-based, Sendai virus stimulus, luciferase, 10K MLSCN set (AID 602276;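 active = inhibition at or above 50% at 10 µM; inactive = inhibition below 50%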;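 note: firefly luciferase from ISG56 promoter only with Renilla not read in this screen; 0% = Sendai virus plus DMSO and 100% = medium plus DMSO without virus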). Particulars: HEK293 RL24 IRF3 luciferase reporter, at 10 µM, stronger effect = higher value.
Assay [12] is described as follows: inhibitors of poly I:C-induced TLR3 signaling, primary screen, cell-based, poly I:C stimulus, luciferase, 10K MLSCN set (AID 602277;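 active = inhibition of the reporter signal at or above 50%; inactive = inhibition below 50%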). Particulars: HEK293-TLR3 RL24 IRF3 luciferase reporter, at 10 µM, stronger effect = higher value.
Where [13] appears, read: measured here: cell density z-score.
The mark [14] stands for this setting: measured here: nuclear c-Myc green intensity z-score.
[15] abbreviates: measured here: nuclear pErk red intensity z-score, stronger effect = higher value.

Chain of Dual specificity protein phosphatase 6 (Homo sapiens) (Q16828 whole entry, looked up): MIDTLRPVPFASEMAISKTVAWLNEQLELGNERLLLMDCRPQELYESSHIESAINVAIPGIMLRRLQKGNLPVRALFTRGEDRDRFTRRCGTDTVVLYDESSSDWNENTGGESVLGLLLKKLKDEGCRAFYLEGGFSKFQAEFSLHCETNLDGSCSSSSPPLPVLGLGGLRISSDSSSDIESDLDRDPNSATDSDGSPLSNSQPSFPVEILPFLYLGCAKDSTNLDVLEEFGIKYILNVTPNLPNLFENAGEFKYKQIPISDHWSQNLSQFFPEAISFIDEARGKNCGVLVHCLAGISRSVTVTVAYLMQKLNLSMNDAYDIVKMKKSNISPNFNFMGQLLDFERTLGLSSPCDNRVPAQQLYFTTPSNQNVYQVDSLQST
Chain of Voltage-gated potassium channel subunit beta-2 (Rattus norvegicus) (P62483 whole entry, looked up): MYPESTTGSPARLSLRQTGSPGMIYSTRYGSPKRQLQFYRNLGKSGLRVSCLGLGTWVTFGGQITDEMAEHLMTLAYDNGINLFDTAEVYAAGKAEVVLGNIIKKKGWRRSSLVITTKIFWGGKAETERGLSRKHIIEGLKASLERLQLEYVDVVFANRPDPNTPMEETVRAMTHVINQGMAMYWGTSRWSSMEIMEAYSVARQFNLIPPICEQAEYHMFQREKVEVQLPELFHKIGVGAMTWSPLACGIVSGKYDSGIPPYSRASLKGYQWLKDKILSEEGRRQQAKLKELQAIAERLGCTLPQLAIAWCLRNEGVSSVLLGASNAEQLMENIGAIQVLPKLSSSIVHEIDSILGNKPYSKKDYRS
Chain of Alpha-2C adrenergic receptor (Homo sapiens) (P18825 whole entry, looked up): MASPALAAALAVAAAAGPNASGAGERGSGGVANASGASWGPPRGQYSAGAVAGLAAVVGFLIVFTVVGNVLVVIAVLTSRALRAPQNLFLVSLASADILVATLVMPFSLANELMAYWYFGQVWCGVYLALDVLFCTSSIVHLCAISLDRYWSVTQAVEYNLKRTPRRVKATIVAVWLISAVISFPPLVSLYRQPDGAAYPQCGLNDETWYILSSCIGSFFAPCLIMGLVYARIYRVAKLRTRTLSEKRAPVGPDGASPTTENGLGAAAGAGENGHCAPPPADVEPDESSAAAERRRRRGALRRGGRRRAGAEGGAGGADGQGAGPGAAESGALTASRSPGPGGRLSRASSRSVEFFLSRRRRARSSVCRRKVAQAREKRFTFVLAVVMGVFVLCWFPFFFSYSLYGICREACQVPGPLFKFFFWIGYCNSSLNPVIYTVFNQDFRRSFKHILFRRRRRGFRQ

For `CCOC(=O)c1c(C)n(C)c2ccc(O)c(S(=O)(=O)c3ccccc3)c12`, in [1], the cell count was determined as 278. The inhibition was -3.6% (inactive) in assay [1]; -19.6% (inactive) in assay [3]; -8.76% (inactive) in assay [5]; -15.5% (inactive) in assay [10]; 21.8% (inactive) in assay [11]; 27% (inactive) in assay [12]. In addition, the inhibition of aggregation in [2] was -0.2% (inactive). The nuclei count in assay [2] is 103%; in assay [3] it was 109%. Further, the z-score in assay [4] (setting [13]) was -0.746; in assay [4] (setting [14]), 0.777; in assay [4] (setting [15]) it was 1.13. In addition, in assay [6], the fluorescence slope was -0.458 (inactive). Also, the NADPH fluorescence slope in assay [7] is -0.000154 (inactive). For the same molecule, the slope in assay [8] is 0.00656 (inactive). For the same molecule, the molecule was called inactive in [9].

As for `O=C(O)CCCCCCC1C(=O)NC(=O)N1CCC(O)C1CCCCC1` (stereo not given), the cell count in [1] was found to be 579. Also, the inhibition in assay [1] is -9.7% (inactive); in assay [3], -76.1% (inactive); in assay [5], -0.493% (inactive); in assay [10], 1.26% (inactive); in assay [11], 15.9% (inactive); in assay [12], 36.2% (inactive). Moreover, the inhibition of aggregation in assay [2] was -6.4% (inactive). The values for the nuclei count in [2] and in assay [3] were 97.8% and 116%, respectively. The z-score was -0.528 in [4] (setting [13]), -0.266 in assay [4] (setting [14]) and 1.03 in [4] (setting [15]). Also, the fluorescence slope in assay [6] was -0.507 (inactive). Also, in assay [7], the NADPH fluorescence slope was -5.2e-05 (inactive). In addition, in assay [8], the slope was 0.00541 (inactive). In assay [9], the molecule was called inactive.

Turning to `O=C(C1CCCCC1)N1CC(=O)N2CCc3ccccc3C2C1` (stereo not given), the cell count in assay [1] was 552 and 561. Besides, the inhibition was -7.7% (inactive) and -4.1% (inactive) in [1]; -103% (inactive) and -50.4% (inactive) in [3]; 1.48% (inactive) and 1.9e-07% (inactive) in assay [5]; 6.15% (inactive) and -13.5% (inactive) and -10.9% (inactive) in assay [10]; 8.76% (inactive) in assay [11]; 17.3% (inactive) in [12]. Further, the inhibition of aggregation in assay [2] is 16.2% (inactive). Also, the nuclei count in assay [2] is 109%; in assay [3], 115% and 103%. Further, the z-score in assay [4] (setting [13]) is -1.12 and -0.574; in assay [4] (setting [14]), 0.266 and 0.927; in [4] (setting [15]) it was -0.413 and -1.5. For the same molecule, the fluorescence slope in assay [6] was -0.447 (inactive) and -0.51 (inactive). Moreover, the NADPH fluorescence slope in assay [7] is 2.3e-05 (inactive) and -4.3e-06 (inactive). Besides, the slope in [8] is 0.00517 (inactive) and 0.00493 (inactive). Moreover, the molecule was classed as inactive in [9].

Consider `CN(C)c1ccc(O)c2c1CC1CC3[C@@H](N(C)C)C(=O)C(C(N)=O)=C(O)[C@]3(O)C(=O)C1=C2O` (stereo not given in full), for which the cell count in assay [1] was determined as 516. The inhibition in assay [1] was -12.2% (inactive); in assay [3], -55.7% (inactive); in assay [5], 1.48% (inactive); in assay [10], 82.6% (active); in [11], 17.8% (inactive); in assay [12], 26.1% (inactive). In addition, in [2], the inhibition of aggregation was 71.3% (active). In addition, the nuclei count came out at 103% in assay [2] and 131% in assay [3]. The z-score turned out to be 0.362 in assay [4] (setting [13]), 0.874 in [4] (setting [14]) and 0.268 in assay [4] (setting [15]). Further, the fluorescence slope in assay [6] is -0.51 (inactive). The NADPH fluorescence slope in assay [7] was -5e-06 (inactive). In addition, the slope in assay [8] was 0.00461 (inactive). The result in assay [9] was inactive.

`COCCCN1C(=O)C(O)=C(C(=O)c2ccco2)C1c1ccc(Br)cc1` (stereo not given): the cell count in assay [1] was determined as 417. The inhibition in assay [1] is -4.6% (inactive); in assay [3], -25.5% (inactive); in assay [5], -4.7% (inactive); in assay [10] it was 6.25% (inactive); in [11], 23.9% (inactive); in assay [12] it was 22.2% (inactive). Further, in [2], the inhibition of aggregation was -13.4% (inactive). In addition, the nuclei count is 107% in [2] and 117% in assay [3]. Besides, the z-score in assay [4] (setting [13]) is -1.16; in assay [4] (setting [14]), 0.864; in assay [4] (setting [15]) it was 0.315. In addition, the fluorescence slope in assay [6] was -0.457 (inactive). Besides, the NADPH fluorescence slope in assay [7] is 7.2e-06 (inactive). In addition, the slope in [8] is 0.00512 (inactive). Besides, in assay [9], the result was inactive.
